Reference: PubChem BioAssay (NCI)
The panel holds about 83,000 compounds, 20% with a hit somewhere; the sample as a whole holds those more often.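 Plates (96-well) were seeded with cells, treated with compound at one concentration, and incubated for 48 hours before percent growth was determined.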 Unmarked numbers belong to inactive results. Calls of active or inactive are those of the source. The calls were made as follows: active = growth percent below 10; inactive = the rest.

Tests used:
Assay in all cases: NCI-60 one-dose screen, 48 h (100 = growth as untreated, 0 = no growth, -100 = all killed)
Conditions in all cases: 10 µM unless noted
[1] = test system: BT-549 breast
[2] = test system: MDA-MB-435 melanoma
[3] = test system: SW-620 colon
[4] = test system: MCF7 breast
[5] = test system: HCT-116 colon
[6] = test system: HCC-2998 colon
[7] = test system: KM12 colon

Structure (SMILES)	growth [1]	growth [2]	growth [3]	growth [4]	growth [5]	growth [6]	growth [7]
CCCCN1C(=O)/C(=c2\sc3n(c2=O)C2C(NN=3)N(CC)C(=O)N2CC)c2cc(Cl)ccc21 (centres undefined)	85%	6.07% (active)	58.2%	27.5%	56.7%	101%	55.8%
Fc1ccc(-c2cc3nc(C(Cl)Cl)nc(-c4ccccc4)n3n2)cc1	46.5%	6.42% (active)	-50.2% (active)	8.55% (active)	-54.7% (active)	-47.1% (active)	-37.7% (active)
NC(=O)c1c(NC(=O)c2ccc(C3CCCCC3)cc2)sc2c1CCC(=O)C2	-2.9% (active)	11.9%	10.4%	10.9%	7.94% (active)	–	15.8%
COc1cc2nc(-c3ccc(C(F)(F)F)cc3)cc(OCCCNCC3CCCO3)c2cc1OC (centres undefined)	66.3%	5.88% (active)	16.3%	13%	22.6%	–	27.3%
N#Cc1c(-c2ccc(Cl)cc2)nc(SCc2ccccc2)nc1N1CCNCC1	90.5%	71.4%	-50.2% (active)	8.71% (active)	-74.3% (active)	–	39.6%
Cc1ccc2c(n1)C(=O)C(Cl)=C(Nc1cccc(C(C)C)c1)C2=O	58.7%	-70.6% (active)	28.3%	-56.7% (active)	13.1%	–	80%
C=CCn1c(SCC(=O)c2ccccc2)nnc1-c1c[nH]c2ccccc12	109%	105%	96.1%	97.2%	97.5%	111%	112%
C#Cc1nc(C2=C(C)C(OC(C)=O)/C(=N/OC(C)=O)C2)cs1 (centres undefined)	-74.3% (active)	88.9%	8.98% (active)	25.9%	19.9%	–	-19.7% (active)
Cc1ccc2ccc3ccc(C)nc3c2n1.Cc1ccc2ccc3ccc(C)nc3c2n1.Oc1c(Cl)cc(Cl)c2ccc(CN3CCCCC3)nc12.[Ru]	-95.8% (active)	-90.5% (active)	-40% (active)	-75.1% (active)	-92% (active)	–	-73.9% (active)
COc1ccc(CNS(=O)(=O)/N=C2\NC(=O)NC2=C(Cl)Cl)cc1	-8.05% (active)	-3.14% (active)	27.2%	18.2%	6.95% (active)	–	17.1%
CCOC(=O)c1sc(N)c(C(=O)OCC)c1C	59.9%	81.2%	71.6%	57.9%	52.8%	–	69.1%
CCCCCCNC(=O)Oc1ccc(/C(=C(/C)c2ccccc2)c2ccc(OCCN3CCCCCC3)cc2)cc1	66.7%	49.6%	-35.2% (active)	13.6%	23.8%	–	32.3%
Nc1ncc(-c2ccc3ncnc(N4CCc5cc(F)c(Cl)cc54)c3c2)cc1CO	-31.1% (active)	-34.4% (active)	11.1%	4.61% (active)	6.3% (active)	–	0.831% (active)
COc1ccc(NC2=CC(=O)C(C)=C(C)C2=O)cc1	119%	7.8% (active)	101%	71.9%	80.6%	–	101%
C#Cc1nc(C2=C(C)/C(=N/OCc3ccccc3)CC2)cs1	58.1%	80.1%	85.6%	49.5%	40.6%	–	19.6%
O=C1Nc2ccc(Cl)cc2/C1=C/c1ccc(OCC(=O)c2ccc(Br)cc2)cc1	118%	99.1%	89.9%	80.1%	95.5%	–	59.1%
CN(C)S(=O)(=O)c1oc(-c2ccccc2)nc1C#N	64.4%	78.9%	0.559% (active)	39.4%	61.3%	–	92.9%
CCOC(=O)c1c(NC(=O)c2cccc(C(F)(F)F)c2)sc2cc(O)ccc12	89.7%	104%	103%	46.6%	91.7%	–	95.5%
CS(=O)(=O)c1ccc(-c2nc3ccccn3c2/C=N/Nc2nc(-c3ccc(Cl)cc3)cs2)cc1	103%	96.8%	113%	91.6%	101%	–	112%

Structure (SMILES)	growth [1]	growth [2]	growth [3]	growth [4]	growth [5]	growth [6]	growth [7]
CCOc1ccc([C@H]2C(C(=O)c3ccc(Cl)cc3)C3(N[C@@H]2c2ccccc2)C(=O)Nc2ccc(Br)cc23)cc1 (some centres undefined)	71.9%	28.5%	24.6%	9.08% (active)	4.78% (active)	–	-10.8% (active)
CSc1ccc2c(c1)N(C(=O)/C(C#N)=C/c1c[nH]c3ccccc13)c1ccccc1S2	55.8%	11.7%	34.5%	23.1%	24.3%	–	24.5%
Cc1sc2nc(NCc3ccccc3Cl)[nH]c(=O)c2c1C	99.8%	92.6%	102%	80.6%	49.7%	115%	91%
CC(=O)Nc1cc(F)cc(-c2ccc3[nH]cc(-c4ccccc4)c3n2)c1	73.1%	9.43% (active)	-56.2% (active)	1.97% (active)	11.9%	–	-41% (active)
O=C(N/N=C/c1ccc([N+](=O)[O-])o1)c1[nH]c2ccc(Br)cc2c1-c1ccccc1	-32.1% (active)	-40.8% (active)	10.5%	7.95% (active)	-8.73% (active)	–	15.3%
O=C(CN1CCOCC1)NNc1ncnc2ccccc12	100%	91.7%	-26% (active)	64.6%	81.7%	114%	97.1%
Cn1c(SCC(=O)Nc2ccc(-c3nc4ccc([N+](=O)[O-])cc4[nH]3)cc2)nc2ccccc2c1=O	27.8%	93.4%	87.3%	45.3%	70.9%	84.6%	65.5%
c1ccc2c(NCCCn3ccnc3)c3oc4ccccc4c3nc2c1	21.6%	3.7% (active)	-16.9% (active)	-11.4% (active)	6.12% (active)	–	7.47% (active)
Clc1ccc(Cc2nnc3sc(-c4cccnc4)nn23)cc1	95.5%	101%	99.1%	88.7%	101%	–	99.7%
CC(=O)Oc1ccccc1C(=O)Nc1cc(C(C)C)ccc1C	37.5%	11.1%	23.8%	9.56% (active)	11.3%	–	11.1%
C=CCn1c(SCC(=O)c2ccc(Br)cc2)nnc1-c1c[nH]c2ccccc12	106%	108%	110%	97.9%	93.5%	–	102%
CN(C)c1ccc(/C=C2\Cc3c(F)ccc(Br)c3C2=O)cc1	117%	92.7%	89.9%	39.8%	98.5%	104%	93.1%
COc1ccc(C(=O)c2cc(C(=O)/C=C/c3c(Cl)cccc3Cl)c3cc(C)ccn23)cc1	119%	99.6%	95.5%	98%	99.8%	–	100%
Cn1c(SCC(=O)c2cccs2)nc2ccccc2c1=O	108%	103%	99.7%	62.4%	93.9%	–	99.1%
NS(=O)(=O)c1cccc(Nc2nc(SCC(=O)c3ccc(Br)cc3)nc3ccccc23)c1	-40.8% (active)	75.3%	63.7%	32.4%	38.9%	–	69.7%
COC(=O)C(C)NS(=O)(=O)/N=C1\NC(=O)NC1=C(Cl)Cl (centres undefined)	109%	105%	124%	98%	102%	–	105%
O=c1[nH]c2ccccc2cc1CSc1ccccc1Nc1nccc(-c2ccc(C(F)(F)F)cc2)n1	112%	74.6%	68.1%	40.3%	43.4%	–	79.3%
Cc1cc(C(=O)Nc2sc3c(c2C(N)=O)CCC(=O)C3)ccc1OCCN1CCCCC1	129%	103%	86.5%	95.3%	84.1%	–	88.7%
